Calls of active or inactive are those of the source.

The nature of this test: small-molecule microarray binders of probe aXIP, primary screen, biochemical, NeuroSMM set, 635/667 nm fluorescence (AID 1119).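 Also: probe is the protein aXip251-270 applied at 1 µg/mL to compound-printed slides; binding of probe to printed compounds measured as 667 nm fluorescence plus signal to noise.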 The following applies: higher = more signal, called active from +8 up or from −8 down.
On to `Oc1ccc2cc[n+](Cc3cccc(OC(F)(F)F)c3)cc2c1`, for which the composite Z-score was 0.587 (inactive). The result for `CC1CC/C=C\[C@H]2OC34C=CCN(CCN5CCOCC5)C(=O)[C@H]3N(CCCCCO)C(=O)[C@@H]4C2C(=O)O1` (some centres undefined) reads 0.905 (inactive); that for `C=C(C(=O)CC[C@@H](OC(=O)c1cccnc1)c1ccc(CO)o1)C(C)C`, 0.278 (inactive); that for `C=CCC(OC(C)=O)[C@@H]1[C@@H](N(Cc2cc3ccccc3o2)C(=O)c2cccc3ccccc23)c2cc(OCCCO)ccc2N1C(=O)Cc1ccc(OC)cc1` (some centres undefined), 0.495 (inactive). As for `C=CCN1C(=O)[C@]2(COC(c3ccc(OCCCO)cc3)=N2)Cc2ccccc21`, the composite Z-score is -0.586 (inactive). The result for `O=C(NCc1ccccc1)[C@@H]1c2ccccc2C(=O)N(C2CCCCC2)[C@H]1c1ccc(CO)cc1` reads 0.142 (inactive). In the case of `[N-]=[N+]=NCc1ccccc1C[C@@]1(C(=O)NCc2ccccc2)N=C(c2ccc(OCCCO)cc2)O[C@@H]1c1ccccc1CN=[N+]=[N-]` it was 0.936 (inactive).

With `CCOC(=O)C=Cc1cccc(OC)c1O`, the composite Z-score was 0.229 (inactive). In the case of `CN(C)CCCC[C@@H]1NC(=O)[C@H]2C[C@@H](C(=O)NCCCCCNC(=O)CS)[C@@H](c3ccc(O)cc3)N2C1=O` it was 0.157 (inactive). The result for `COC(=O)[C@@]1(Cc2ccccc2)[C@H]2c3cc(C(=O)N(C)C)n(Cc4cc(F)c(F)c(F)c4)c3C[C@H]2CN1C(=O)c1ccccc1` reads -0.389 (inactive); that for `C=C(C)[C@@H]1CC=C(C(O)C2C=CC3C(=O)N(Cc4ccccc4)C(=O)C3N2n2cnnc2)CC1` (some centres undefined), -0.619 (inactive). For the compound `O=C(NCCN1CCOCC1)[C@@H]1c2ccccc2C(=O)N(Cc2cc(F)cc(C(F)(F)F)c2)[C@H]1c1ccc(CO)cc1`, the composite Z-score is -0.543 (inactive). The result for `O=C1O[C@H](c2ccccc2)[C@H](c2ccccc2)N2[C@H]1[C@@H](C(=O)NC[C@H](O)c1ccccc1)[C@]1(C(=O)Nc3ccc(C#CC4(O)CCCCCC4)cc31)[C@H]2c1ccccc1OCCO` reads 0.228 (inactive). The result for `C=C(/C(=C/C[C@@H](OC(=O)c1ccncc1)c1ccc(CO)o1)c1cc(C(=O)OC)ccc1OC)C(C)C` reads 0.459 (inactive); that for `COc1ccc([Si](C)(C)[C@@H]2[C@@H](CCO)O[C@]3(C(=O)N(Cc4ccccc4)c4ccc(N(C=O)c5ccccc5)cc43)[C@H]2C)cc1`, 1.04 (inactive); that for `CCCCCCC#C[Si](O[C@H](c1ccccc1)c1cn([C@H](C)c2ccccc2)nn1)(C(C)C)C(C)C`, 0.282 (inactive). In the case of `[N-]=[N+]=NCc1ccccc1[C@@H]1OC(c2ccc(OCCCO)cc2)=N[C@]1(Cc1ccccc1)C(=O)O` it was 1.38 (inactive). Take `CCCC[C@@H]1C[C@H]1[C@@H](NC(=O)c1ccccc1)c1ccc(-c2ccccc2)cc1`: the composite Z-score was -0.0708 (inactive). In the case of `Cc1ccc(S[C@]2(C(=O)NCCN3CCOCC3)CC(=O)N(C3CCCCC3)[C@@H]2c2ccc(CO)cc2)cc1` it was 0.562 (inactive). The result for `CC(C)NC(=O)[C@@]1(c2ccc([N+](=O)[O-])cc2)CC(=O)N(C(C)C)[C@@H]1c1ccc(CO)cc1` reads 0.461 (inactive). `C=CCN1Cc2ccccc2C[C@@]2(COC(c3ccc(OCCCO)cc3)=N2)C1=O`: the composite Z-score was 0.0425 (inactive).

As to `COCCn1c(C(=O)N2CCCC2)cc2c1C[C@H]1CN(C(=O)c3ccccc3)[C@@](Cc3ccc(OC)cc3)(C(=O)OC)[C@@H]21`, the composite Z-score is 0.433 (inactive).

Turning to `C=C[C@@H](C)[C@@H](OC(=O)Nc1ccc(OC)cc1)c1ccc(O)c2ccccc12`, the composite Z-score is 0.725 (inactive).

In the case of `COCCOC(=O)N1C(=O)[C@@]2(c3ccccc31)[C@H](C(=O)N1CCCCCCC1)[C@H]1C(=O)O[C@H](c3ccccc3)[C@H](c3ccccc3)N1[C@@H]2c1ccccc1OCCO`, the composite Z-score is 3.89 (inactive). In the case of `COCCn1c(C(=O)N(C)C)cc2c1C[C@H]1CN(C(=O)c3ccccc3)[C@@](Cc3ccc(F)cc3)(C(=O)OC)[C@@H]21` it was 0.916 (inactive); in that of `CC(C)N1C(=O)c2ccccc2[C@](C)(C(=O)NCCCN(C)C)[C@@H]1c1ccc(CO)cc1`, -0.264 (inactive); in that of `O=C1C2C=CC(C(O)c3ccc(-c4ccccc4)s3)N(Nc3ccccc3F)C2C(=O)N1c1ccccc1` (centres undefined), 0.446 (inactive).

As to `CN1C(=O)C2C(C1=O)C1C=C(c3ccc(CO)cc3)C2C(C2CC2)N1Cc1sc2ccccc2c1Cl` (centres undefined), the composite Z-score is -0.0285 (inactive). The result for `CO[C@H]1O[C@H](CO)[C@@H](OC(=O)Nc2ccc3c(c2)OCO3)[C@H](OC(=O)Nc2ccc3c(c2)OCO3)[C@H]1OC(=O)Nc1ccc2c(c1)OCO2` reads 0.204 (inactive).

The values above are taken from PubChem BioAssay.
